# The campaign covered roughly 5,500 compounds. About 2,000 (36%) were called active. Roughly 18% stayed inconclusive and do not appear here. The list shows a part of the results. Unmarked numbers belong to inactive results. Rule as the data show it: active = normalized growth mostly below about 0.91 (no sharp cut-off); inconclusive = no clear call, values can overlap the other calls; inactive = mostly above about 0.92.
# Test: chemical genetic growth profiling, strain panel (AID 1159580);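 also: tested at 20 µM; growth read once vehicle control cultures reached saturation at 30 °C; 1 = growth at the plate median or of vehicle wells; lower values mean less growth of the strain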
# Details: S. cerevisiae deletion strains, growth OD
# [1] = locus YAR019C, strain CDC15, stronger effect = lower value
# [2] = locus YBL105C, strain PKC1, stronger effect = lower value
# [3] = locus YBR135W, strain CKS1, stronger effect = lower value
# [4] = locus YBR136W, strain MEC1, stronger effect = lower value
# [5] = locus YBR160W, strain CDC28, stronger effect = lower value
# [6] = locus YDL017W, strain CDC7, stronger effect = lower value
# [7] = locus YDL028C, strain MPS1, stronger effect = lower value
# [8] = locus YDL101C, strain DUN1, stronger effect = lower value
# [9] = locus YDL108W, strain KIN28, stronger effect = lower value
# [10] = locus YDL132W, strain cdc53, stronger effect = lower value
# [11] = locus YDL214C, strain PRR2, stronger effect = lower value
# [12] = locus YDR052C, strain DBF4, stronger effect = lower value
# [13] = locus YDR054C, strain cdc34, stronger effect = lower value
# [14] = locus YDR226W, strain ADK1, stronger effect = lower value
# [15] = locus YDR477W, strain SNF1, stronger effect = lower value
# [16] = locus YER123W, strain YCK3, stronger effect = lower value
# [17] = locus YER133W, strain GLC7, stronger effect = lower value
# [18] = locus YFL009W, strain cdc4, stronger effect = lower value
# [19] = locus YFL029C, strain CAK1, stronger effect = lower value
# [20] = locus YFR003C, strain YPI1, stronger effect = lower value
# [21] = locus YFR019W, strain FAB1, stronger effect = lower value
# [22] = locus YFR028C, strain CDC14, stronger effect = lower value
# [23] = locus YGR040W, strain KSS1, stronger effect = lower value
# [24] = locus YGR052W, strain FMP48, stronger effect = lower value
# [25] = locus YGR092W, strain DBF2, stronger effect = lower value
# [26] = locus YHR030C, strain SLT2, stronger effect = lower value
# [27] = locus YHR079C, strain IRE1, stronger effect = lower value
# [28] = locus YHR082C, strain KSP1, stronger effect = lower value
# [29] = locus YHR205W, strain SCH9, stronger effect = lower value
# [30] = locus YIL147C, strain SLN1, stronger effect = lower value
# [31] = locus YJL095W, strain BCK1, stronger effect = lower value
# [32] = locus YJL128C, strain PBS2, stronger effect = lower value
# [33] = locus YJL157C, strain FAR1, stronger effect = lower value
# [34] = locus YJR016C, strain ILV3, stronger effect = lower value
# [35] = locus YJR066W, strain TOR1 (second series), stronger effect = lower value
# [36] = locus YJR066W, strain TOR1, stronger effect = lower value
# [37] = locus YKL048C, strain ELM1, stronger effect = lower value
# [38] = locus YKL067W, strain YNK1, stronger effect = lower value
# [39] = locus YKL101W, strain HSL1, stronger effect = lower value
# [40] = locus YKL193C, strain SDS22, stronger effect = lower value
# [41] = locus YKL203C, strain TOR2, stronger effect = lower value
# [42] = locus YLR113W, strain HOG1, stronger effect = lower value
# [43] = locus YLR133W, strain CKI1, stronger effect = lower value
# [44] = locus YLR403W, strain SFP1, stronger effect = lower value
# [45] = locus YML070W, strain DAK1, stronger effect = lower value
# [46] = locus YMR001C, strain CDC5, stronger effect = lower value
# [47] = locus YMR205C, strain PFK2 (second series), stronger effect = lower value
# [48] = locus YMR277W, strain FCP1, stronger effect = lower value
# [49] = locus YNL006W, strain LST8, stronger effect = lower value
# [50] = locus YNL020C, strain ARK1, stronger effect = lower value
# [51] = locus YNL161W, strain CBK1, stronger effect = lower value
# [52] = locus YNL183C, strain NPR1, stronger effect = lower value
# [53] = locus YNL207W, strain RIO2, stronger effect = lower value
# [54] = locus YNL222W, strain SSU72, stronger effect = lower value
# [55] = locus YNL307C, strain MCK1 (second series), stronger effect = lower value
# [56] = locus YOL078W, strain AVO1, stronger effect = lower value
# [57] = locus YOL136C, strain PFK27, stronger effect = lower value
# [58] = locus YOR061W, strain CKA2, stronger effect = lower value
# [59] = locus YOR119C, strain RIO1, stronger effect = lower value
# [60] = locus YOR231W, strain MKK1, stronger effect = lower value
# [61] = locus YOR329C, strain SCD5, stronger effect = lower value
# [62] = locus YPL031C, strain PHO85, stronger effect = lower value
# [63] = locus YPL153C, strain RAD53, stronger effect = lower value
# [64] = locus YPL204W, strain HRR25, stronger effect = lower value
# [65] = locus YPL209C, strain IPL1, stronger effect = lower value
# [66] = locus YPL256C, strain CLN2, stronger effect = lower value
# [67] = locus YPR025C, strain CCL1, stronger effect = lower value
# [68] = locus YPR106W, strain ISR1, stronger effect = lower value
# [69] = locus YPR111W, strain DBF20, stronger effect = lower value
# [70] = strain NNK1, stronger effect = lower value
# [71] = strain TSCII, stronger effect = lower value
compound,measurement,setting,value
N=C(N)SCc1nc(-c2ccc(Cl)cc2)no1,normalized growth,[1],0.979
same,normalized growth,[2],0.985
same,normalized growth,[3],0.981
same,normalized growth,[4],0.984
same,normalized growth,[5],0.984
same,normalized growth,[6],0.977
same,normalized growth,[7],0.977
same,normalized growth,[8],0.99
same,normalized growth,[9],0.976
same,normalized growth,[10],0.99
same,normalized growth,[11],0.975
same,normalized growth,[12],0.99
same,normalized growth,[13],0.978
same,normalized growth,[14],0.978
same,normalized growth,[15],0.977
same,normalized growth,[16],0.989
same,normalized growth,[17],0.986
same,normalized growth,[18],0.983
same,normalized growth,[19],0.978
same,normalized growth,[20],0.982
same,normalized growth,[21],0.973
same,normalized growth,[22],0.986
same,normalized growth,[23],0.98
same,normalized growth,[24],1.03
same,normalized growth,[25],0.987
same,normalized growth,[26],0.949
same,normalized growth,[27],0.96
same,normalized growth,[28],1.06
same,normalized growth,[29],0.828
same,normalized growth,[30],0.985
same,normalized growth,[31],1.01
same,normalized growth,[32],0.929
same,normalized growth,[33],0.974
same,normalized growth,[34],0.987
same,normalized growth,[35],0.981
same,normalized growth,[36],1.11
same,normalized growth,[37],0.982
same,normalized growth,[38],0.984
same,normalized growth,[39],0.992
same,normalized growth,[40],0.985
same,normalized growth,[41],1.05
same,normalized growth,[42],0.989
same,normalized growth,[43],0.98
same,normalized growth,[44],0.911
same,normalized growth,[45],0.996
same,normalized growth,[46],0.981
same,normalized growth,[47],0.981
same,normalized growth,[48],0.985
same,normalized growth,[49],0.981
same,normalized growth,[50],0.986
same,normalized growth,[51],0.983
same,normalized growth,[52],1.1
same,normalized growth,[53],0.978
same,normalized growth,[54],0.984
same,normalized growth,[55],0.983
same,normalized growth,[56],0.981
same,normalized growth,[57],0.97
same,normalized growth,[58],0.986
same,normalized growth,[59],1.05
same,normalized growth,[60],1.03
same,normalized growth,[61],0.982
same,normalized growth,[62],0.964
same,normalized growth,[63],0.964
same,normalized growth,[64],0.953
same,normalized growth,[65],0.986
same,normalized growth,[66],0.925
same,normalized growth,[67],0.987
same,normalized growth,[68],0.978
same,normalized growth,[69],0.981
same,normalized growth,[70],0.992
same,normalized growth,[71],0.983
Clc1ccc(-c2noc(CSC3=NCCN3)n2)cc1,normalized growth,[1],0.987
same,normalized growth,[2],0.987
same,normalized growth,[3],0.98
same,normalized growth,[4],0.981
same,normalized growth,[5],0.984
same,normalized growth,[6],0.986
same,normalized growth,[7],0.979
same,normalized growth,[8],0.989
same,normalized growth,[9],0.979
same,normalized growth,[10],0.98
same,normalized growth,[11],0.923
same,normalized growth,[12],0.981
same,normalized growth,[13],0.96
same,normalized growth,[14],0.975
same,normalized growth,[15],0.938
same,normalized growth,[16],0.904
same,normalized growth,[17],0.935
same,normalized growth,[18],0.978
same,normalized growth,[19],0.987
same,normalized growth,[20],0.974
same,normalized growth,[21],0.948
same,normalized growth,[22],0.971
same,normalized growth,[23],0.926
same,normalized growth,[24],0.964
same,normalized growth,[25],0.955
same,normalized growth,[26],0.93
same,normalized growth,[27],0.968
same,normalized growth,[28],1.02
same,normalized growth,[29],0.962
same,normalized growth,[30],0.969
same,normalized growth,[31],0.949
same,normalized growth,[32],0.912
same,normalized growth,[33],0.925
same,normalized growth,[34],0.974
same,normalized growth,[35],0.912
same,normalized growth,[36],1.08
same,normalized growth,[37],0.96
same,normalized growth,[38],0.933
same,normalized growth,[39],0.939
same,normalized growth,[40],0.976
same,normalized growth,[41],1.01
same,normalized growth,[42],0.839 (active)
same,normalized growth,[43],0.959
same,normalized growth,[44],0.982
same,normalized growth,[45],0.912
same,normalized growth,[46],0.987
same,normalized growth,[47],0.938
same,normalized growth,[48],0.975
same,normalized growth,[49],0.985
same,normalized growth,[50],0.962
same,normalized growth,[51],0.965
same,normalized growth,[52],1.05
same,normalized growth,[53],0.988
same,normalized growth,[54],0.981
same,normalized growth,[55],0.946
same,normalized growth,[56],0.974
same,normalized growth,[57],0.941
same,normalized growth,[58],0.938
same,normalized growth,[59],1
same,normalized growth,[60],0.965
same,normalized growth,[61],0.981
same,normalized growth,[62],0.924
same,normalized growth,[63],0.92
same,normalized growth,[64],0.903
same,normalized growth,[65],0.986
same,normalized growth,[66],0.945
same,normalized growth,[67],0.986
same,normalized growth,[68],0.975
same,normalized growth,[69],0.97
same,normalized growth,[70],0.977
same,normalized growth,[71],0.986

# From PubChem BioAssay AID1159580 (chemical genetic matrix, 2015)
